Compounds without any hit were thinned out: in the full panel of roughly 83,000, 20% have a hit.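 Plates (96-well) were seeded with cells, treated with compound at one concentration, and incubated for 48 hours before percent growth was determined.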 Activity calls are given as the source filed them. Rule for the calls: active = growth percent below 10; inactive = the rest.
Tests used:
Assay in all cases: NCI-60 one-dose screen, 48 h (100 = growth as untreated, 0 = no growth, -100 = all killed)
Conditions in all cases: 10 µM unless noted
[1] = test system: NCI/ADR-RES ovarian
[2] = test system: T-47D breast
[3] = test system: BT-549 breast
[4] = test system: MDA-MB-435 melanoma
[5] = test system: SW-620 colon
[6] = test system: MCF7 breast
[7] = test system: HCT-116 colon
[8] = test system: HCC-2998 colon
[9] = test system: KM12 colon

Measured: growth

Cc1cc(-c2nc3cc(F)ccc3[se]2)cc(F)c1N
inactive: [1] 98.7% | [2] 14.2% | [3] 84.4% | [4] 101% | [5] 90.7% | [7] 71.2% | [8] 35.5% | [9] 61.2%
active: [6] 2.88%

O=P(Oc1ccc(Cl)cc1)(N1CC1)N1CC1
inactive: [1] 101% | [2] 106% | [3] 92.8% | [4] 109% | [5] 89.3% | [6] 67.4% | [7] 84% | [8] 88.5% | [9] 110%

CC(=O)OCC1O[C@@H]([S-])C(OC(C)=O)[C@H](OC(C)=O)[C@@H]1OC(C)=O.[Au+].c1ccc(CN2[CH-]N(Cc3ccccc3)C(c3ccccc3)=C2c2ccccc2)cc1
active: [2] -37.1% | [3] -30.2% | [5] 8.97% | [6] -3.49% | [8] -57.4%
inactive: [1] 98.7% | [4] 48.4% | [7] 18.8% | [9] 59.6%

C=CCn1cc(C=C2C(=O)N(C)C(=O)N(C)C2=O)c2ccccc21
inactive: [1] 101% | [2] 88.7% | [3] 98% | [4] 101% | [5] 97.9% | [6] 88.3% | [7] 100% | [8] 98.1% | [9] 102%

Cn1cccc1C1CC(=O)N(CCC[Se]C#N)C1=O (stereo not given)
active: [1] -0.356% | [3] -93.5% | [4] -6.27% | [6] 9.04% | [7] 2.78%
inactive: [2] 71.7% | [5] 56.7% | [8] 83.1% | [9] 12.3%

COC(=O)[C@@H](C)C[C@H](Cc1ccccc1)NC(=O)c1csc([C@@H](C[C@H](C(C)C)N(C)C(=O)[C@@H](NC(=O)C23CC(NC(C)=O)(C2)C3)C2CC2)OC(C)=O)n1
inactive: [1] 97.8% | [2] 62.7% | [3] 51.5% | [5] 41.3% | [7] 20.6% | [8] 49.3% | [9] 28%
active: [4] -16.5%

C[CH2][Sn]([Cl])([Cl])[CH2]C.Oc1ccccc1C=NCCN=Cc1ccccc1O
inactive: [1] 106% | [2] 90% | [3] 117% | [4] 108% | [5] 99.7% | [6] 131% | [7] 112% | [9] 106%

CC[C@H](C)[C@@H]1OC(=O)C(C)(C)[C@H](O)[C@H](Cc2ccccc2)OC(=O)[C@H](C(C)C)OC(=O)[C@@H](NC(=O)c2cccc(NC=O)c2O)[C@@H](C)OC1=O
inactive: [1] 53.4% | [2] 33.2% | [3] 53.8% | [4] 53.2% | [5] 60.8% | [6] 40% | [7] 36.5% | [9] 53.5%

CCCCCSC1C2C(=O)C(Br)=CC13CCNc1c(O)c4c5c(c13)=[N+]2CCC=5C=N4 (stereo not given)
inactive: [1] 29.1% | [3] 36.1%
active: [2] -48.2% | [4] -81.1% | [5] -54.5% | [6] -54.9% | [7] -92.3% | [8] -68.4% | [9] 2.34%

NC(N)=N/N=C\c1c[nH]c2ccc(Br)cc12
inactive: [1] 87% | [2] 36.6% | [3] 23.7% | [4] 98.1% | [5] 101% | [6] 75.4% | [7] 92% | [9] 94.9%

CNC(=O)Oc1ccc(N(C)C)cc1C(C)C
inactive: [1] 107% | [2] 101% | [3] 73.6% | [4] 91.7% | [5] 116% | [6] 91% | [7] 95.9% | [9] 112%

C/C(Cc1ccc(Cl)cc1)=C(\c1ccc(OCCN2CCOCC2)cc1)c1ccc(OC(=O)Cc2ccccc2)cc1
inactive: [1] 98.7% | [2] 66% | [3] 96.9% | [4] 98.6% | [5] 96.5% | [6] 69.4% | [7] 86.1% | [8] 91.3% | [9] 98%

O=P1(NCCCl)OCCCN1CCCl (stereo not given)
inactive: [1] 110% | [2] 105% | [3] 104% | [4] 107% | [5] 98% | [6] 101% | [7] 106% | [8] 107% | [9] 103%

O=C1C2CCC1C(N1CCCC1)CC2 (stereo not given)
inactive: [1] 102% | [2] 106% | [3] 98% | [4] 96.8% | [5] 99.5% | [7] 102% | [8] 106% | [9] 101%

N#C[Se]Cc1cc(-c2ccccc2)n(-c2ccc(S(N)(=O)=O)cc2)n1
inactive: [1] 35.4% | [8] 25.1%
active: [2] -1.52% | [3] -34.6% | [4] -28.8% | [5] -18.4% | [7] -59.4% | [9] -78.9%

CC(=O)OC1C(OC/C2=C/C3[C@@H](C(C)C)CC=C(C)[C@@H]3CC(OC(=O)/C=C/c3cn(C)cn3)[C@]3(C)C=C[C@@]2(O)O3)OCC(O)C1O (stereo not given in full)
inactive: [1] 80.8% | [2] 23% | [5] 35.8% | [9] 14.1%
active: [3] -14.3% | [4] -52.3% | [7] 4.11% | [8] -44.1%

N/C(=N\N=C\c1ccc(-c2ccccc2)cc1)N[N+](=O)[O-]
inactive: [1] 19.4% | [2] 36.1% | [3] 52% | [5] 20.7% | [7] 28.7% | [8] 60.9% | [9] 32.1%
active: [4] -27.4%

CCCC[C@H](NC(=O)[C@H]1CCCN1C)C(=O)N(C)[C@H](C[C@@H](OC(C)=O)c1nc(C(=O)N[C@@H](Cc2ccccc2)C[C@H](C)C(=O)OCC)cs1)C(C)C
inactive: [2] 54.4% | [5] 22.1% | [8] 14.2% | [9] 13.6%
active: [1] 7.13% | [3] -21.7% | [4] -28.6%

O=C1C=C(N2C3C4CCC(C4)C32)C(=O)C=C1c1ccccc1 (stereo not given)
inactive: [1] 99.4% | [3] 93.2% | [4] 99.7% | [5] 82.6% | [7] 85% | [8] 115% | [9] 102%
active: [2] 6.64%

O=C(N/N=C/c1ccc(N(CCCl)CCCl)cc1)c1cccc2ccccc12
inactive: [1] 72.9% | [2] 73.3% | [3] 67.4% | [4] 13.8% | [5] 54.1% | [7] 48.1% | [8] 87.7% | [9] 67.4%

COC(=O)[C@@H](NC(=O)c1cn(CCC2CCCCC2)c2ccccc12)C(C)(C)C
inactive: [1] 73.6% | [2] 61.9% | [3] 84.1% | [4] 83.3% | [5] 86.3% | [7] 64.2% | [8] 86.3% | [9] 69.8%

CC(=O)OC1CCC2(C)C(CCC3C2CC(=O)C2(C)C3CC(Sc3ccc(N(CCCl)CCCl)cc3)C2C(C)=O)C1 (stereo not given)
inactive: [1] 74.7% | [2] 66.7% | [3] 80.8% | [4] 105% | [5] 68.4% | [7] 72% | [8] 87.2% | [9] 32.6%

CC(=O)O[C@H](C[C@H](C(C)C)N(C)C(=O)[C@@H](NC(=O)[C@H]1CCCCN1C)C(C)C)c1nc(C(=O)N[C@@H](Cc2ccccc2)C[C@H](C)C(=O)O)c(C)s1
inactive: [2] 45.7% | [5] 25.5% | [8] 14% | [9] 15.6%
active: [1] 1.59% | [3] -8.43% | [4] -27%

CC1(C)N=C(N)N=C(N)N1c1ccc(CCCCc2ccc(Cl)c(S(=O)(=O)F)c2)c(Cl)c1
inactive: [1] 55.6% | [2] 42.3% | [3] 24.7% | [4] 24.6% | [5] 24.4% | [7] 19.6% | [8] 23.7% | [9] 15.2%

COC(=O)[C@@H](C)C[C@H](Cc1ccccc1)NC(=O)c1csc([C@@H](C[C@H](C(C)C)N(C)C(=O)C2(NC(=O)[C@H]3CCCCN3C)CC2)OC(C)=O)n1
inactive: [1] 61.8% | [2] 51.5% | [3] 12.8% | [5] 22.2%
active: [4] -28.8% | [7] 0.459% | [8] -2.95% | [9] 5.25%

O=C1CC2(CC3(Cl)C(Cl)=C(Cl)C2(Cl)C3(Cl)Cl)C(=O)O1 (stereo not given)
inactive: [1] 101% | [2] 99.6% | [3] 107% | [4] 103% | [5] 113% | [7] 91.1% | [8] 102% | [9] 106%

CC(=O)C(c1c(O)c2ccccc2oc1=O)c1cc(=O)oc2c1ccc1ccccc12 (stereo not given)
inactive: [1] 99.6% | [2] 84.3% | [3] 87.9% | [4] 103% | [5] 99% | [7] 92.3% | [8] 104% | [9] 109%

COC(=O)[C@@H](C)C[C@H](Cc1ccccc1)NC(=O)c1cccc([C@@H](C[C@H](C(C)C)N(C)C(=O)[C@@H](NC(=O)[C@H]2CCCCN2C)C(C)C)OC(C)=O)n1
active: [3] -12.5% | [4] -32.2% | [7] 2.54% | [8] 2.68% | [9] 7.8%
inactive: [1] 14.6% | [2] 47.1% | [5] 22%

Reference: PubChem BioAssay (NCI)
